Hit rate of the full screen: of about 320,000 compounds, about 2,100 (0.66%) were called active. Roughly 53% stayed inconclusive and do not appear here. Calls follow the shape of the dose curve; as a rule, active = well fitted inhibition curve with a large enough effect in the signal ratio, with a control signal flat (not every such curve was filed as active); inconclusive = small, poorly fitted or top-dose-only effect, or effect the other way, or a change in a side signal; inactive = flat fitted curve, though single readings scatter; the % refers to the signal ratio. The entries come from a sample that favours actives as a whole.
assay: qHTS Assay for Lipid Storage Modulators in Drosophila S3 Cells; conditions: BODIPY lipid droplet fluorescence, 18-24 h, cells fed with added oleic acid; cell number change: measured here: cell count max response; series mostly up to 46.1 µM;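 as to cell number change: cells counted by Cell Tracker Red CMTPX staining in the red channel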
Procedure, shortened: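 Drosophila S3 cells got compounds at several concentrations plus oleic acid (400 uM solution). Laser-scanning cytometry with 488 nm excitation read lipid droplets at 500-530 nm and cells at 575-640 nm. Percent activity was relative to 20 uM Triacsin C.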
Potency is read from the fitted curve at half-maximal effect.

SMILES | Potency | cell number change [%]
CC(=O)NC(Cc1ccc(C)cc1)C(=O)NC1CCN(C(=O)NCc2ccccc2)CC1 (stereo not drawn) | inactive | 13.3
CCCCc1c(O)nc2sc3cc(OC)ccc3n2c1=O | 10.3 µM (active) | 9.25
CCN(c1cccc(C)c1)S(=O)(=O)c1cc(CN2C(=O)c3cccnc3C2=O)ccc1OC | 8.2 µM (active) | 7.63
CCOc1ccc(CCNC(=O)c2sc3nc4n(c(=O)c3c2C)CCC4)cc1 | inactive | 17.9
Cc1cc(C)cc(NC(=O)CSc2nc3ccccc3nc2N2CCCCC2)c1 | inactive | 10.1
Cc1ccc(NC(=O)c2cccs2)cc1 | inactive | 20.8
CC1CCCCN1C(=O)c1ccc(Br)o1 (stereo not drawn) | inactive | 0.829
COC(=O)/C=C1\SC(=Nc2ccccc2)NC1=O | inactive | 10.6
O=C(CNC(=O)c1ccccc1)OCc1cccc([N+](=O)[O-])c1 | inactive | -2.11
COc1cc(-c2nnc(SC(C)C(=O)Nc3c(C)n(C)n(-c4ccccc4)c3=O)o2)cc(OC)c1OC (stereo not drawn) | 25.9 µM (active) | -15.3
CC(Sc1cccc(C(F)(F)F)c1)C(=O)NC(N)=O (stereo not drawn) | inactive | 10.6
CC(=O)Nc1ccc(S(=O)(=O)N2CCCC2)cc1 | inactive | 12.4
CCOC(=O)C(C)(C)N(Cc1cccc(C)c1)S(=O)(=O)c1ccc(Cl)c([N+](=O)[O-])c1 | 16.4 µM (active) | -21.7
COc1ccc(COC(=O)c2sc3nc4n(c(=O)c3c2C)CCC4)cc1 | inactive | 
O=C1CC(N2CCN(c3ccccc3)CC2)C(=O)N1CCc1ccccc1 (stereo not drawn) | inactive | 0.673
O=c1c2[nH]c3ccc(F)cc3c2ncn1Cc1ccncc1 | inactive | 1.6
Cc1cccc(N(CC(=O)NC2CC3CCC2C3)S(=O)(=O)c2ccccc2)c1 (stereo not drawn) | 20.6 µM (active) | -12.9
O=C(C1=C(O)C(=O)N(CCN2CCOCC2)C1c1ccc([N+](=O)[O-])cc1)c1cccs1 (stereo not drawn) | inactive | 22.6
c1cnc(N2CCN(c3ccc4ccccc4n3)CC2)nc1 | 0.651 µM (active) | 23.8

SMILES | Potency | cell number change [%]
CSc1ccccc1NC(=O)CN(c1cc(C)cc(C)c1)S(C)(=O)=O | inactive | 
CCOC(=O)c1sc(Nc2cccc(C)c2C)nc1C | inactive | 
CCOC(=O)C(=CNc1ccc(C(F)(F)F)cc1)C(=O)OCC | inactive | 11.9
CCCOc1ccc(N2C(=O)CC(NCCc3ccc(S(N)(=O)=O)cc3)C2=O)cc1 (stereo not drawn) | inactive | 11.4
Cc1ccc(/C=N/NC(=O)c2nnn(-c3nonc3N)c2C)o1 | inactive | -13.6
CCS(=O)(=O)N1CCC(C(=O)NCc2ccc(OC)cc2OC)CC1 | inactive | 16
COc1ccc(C(C)=O)cc1COC(=O)c1cnc(C)cn1 | inactive | 5.96
COc1ccc(-n2c(=O)c(CCC(=O)N(C)Cc3ccccc3C)nc3ccccc32)cc1 | inactive | 24.8
CC(=O)c1ccccc1C(=O)N1CCCC(CNC(=O)c2ccccc2Cl)C1 (stereo not drawn) | inactive | 
Cc1cc(N2CCCCC2)nc2c(C)cccc12 | inactive | 3.12
Cc1cccc(NC(=S)NN2CCN(C)CC2)c1C | inactive | 19.2
Cc1cccc(NC(=S)NC(C)C(c2ccccc2)N2CCN(C)CC2)c1C (stereo not drawn) | inactive | -10.3
O=C(Nc1cccc(Cl)c1)Nc1ccon1 | inactive | -26.2
Cc1cc2c(cc1S(=O)(=O)N1CCN(c3ccccc3)CC1)OCCN2C | inactive | -3.46
CCC(CC)C(=O)Nc1nnc(S(=O)(=O)N2CCCc3ccccc32)s1 | inactive | -8.08
CCC(C)(C)NC(=O)C1CC(=O)N(CCc2ccc(F)cc2)C1 (stereo not drawn) | 23.1 µM (active) | -4.05
COc1cccc(C(=O)Nc2cccc(OC(C)=O)c2)c1 | inactive | -9.37
CC(C)c1ccc(NC(=O)C2C3C=CC4(O3)C2C(=O)N(CCCN2CCCCC2)C4C(=O)NC2CCCCC2)cc1 (stereo not drawn) | inactive | 2.7
Cc1ccn2c(C(=O)NNC(=O)Nc3ccc(Cl)cc3)c(C)nc2c1 | inactive | -7.08

SMILES | Potency | cell number change [%]
O=c1oc(-c2ccccc2Br)nc2ccccc12 | inactive | -5.52
O=c1ccn(Cc2ccccc2)c2ccccc12 | inactive | -20.5
Cn1cc(Br)c(NS(=O)(=O)c2ccc(Cl)s2)n1 | inactive | 7.84
COc1ccc(/C=N/NC(=O)c2cccc(NC(=O)c3ccccc3Cl)c2)cc1 | inactive | -0.417
O=C(Nc1ccccc1C(=O)Nc1ccccn1)c1cccc([N+](=O)[O-])c1 | inactive | 6.61
COc1ccc(N2CCN(Cc3nc(N)nc(Nc4ccccc4OC)n3)CC2)cc1 | inactive | -16.4
COC(=O)CNC(=O)COc1ccccc1 | 25.9 µM (active) | 0.31
CCOc1cc(CNCC2CCCN2CC)cc(Cl)c1OC (stereo not drawn) | inactive | 12.4
N#C/C(C(=O)Oc1ccccc1)=C1\C=Cc2ccccc2N1 | inactive | -1.92
O=S(=O)(CCc1ccccc1)N1CCOCC1 | 5.8 µM (active) | 1.99
Cc1[nH]c2ccccc2c1/C=N/NC(=O)C1CC1(c1ccccc1)c1ccccc1 (stereo not drawn) | inactive | -28.5
O=C(NCc1cccc(Cl)c1)c1cccc(C(F)(F)F)c1 | inactive | -1.35
COc1cccc2cc(C(=O)N3CCN(c4ccc(C)cc4C)CC3)c(=O)oc12 | inactive | 12.9
Cc1cc(C)c2c(CN3CC(C)OC(C)C3)cc(=O)oc2c1C (stereo not drawn) | inactive | -15.5
O=C(NCCCN1CCOCC1)c1sc2cc(Cl)ccc2c1Cl | inactive | 0.814
COc1ccc(C(=O)NC(C)C2CC3CCC2C3)c(OC)c1 (stereo not drawn) | inactive | 14.1
Cc1cc(C)c(Cc2c(C)nc3c(C(=O)NCc4ccco4)cnn3c2C)c(C)c1 | 6.51 µM (active) | 
COc1ccc(NC(=O)CCS(=O)(=O)c2ccc(Cl)cc2)cc1 | inactive | 
CCc1cccc(CC)c1-n1c(SCC(=O)N2CCc3ccccc3C2)nnc1-c1cccnc1 | 16.4 µM (active) | 1.33

Source: PubChem BioAssay AID2685 (National Center for Advancing Translational Sciences (NCATS), 2010)
